{"source": "PubChem BioAssay (NCATS)", "note": "Inconclusive results are not listed. The source made the active and inactive calls. Calls follow the shape of the dose curve; as a rule, active = well fitted cell-killing curve with a large enough effect; inconclusive = small, poorly fitted or top-dose-only effect; inactive = flat fitted curve, though single readings scatter. Potency is read from the fitted curve at half-maximal effect.", "data": [{"test": "qHTS of pediatric cancer cell lines to identify multiple opportunities for drug repurposing: Primary screen for RD cells (AID 1347104); also: nearly all actives have a fitted effect of over 55% in size;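 as to activity change, negative = cytotoxic: plate controls were DMSO for no effect and bortezomib for full effect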", "details": "RD rhabdomyosarcoma viability, CellTiter-Glo luminescence, 48 h; series mostly up to 46 µM; activity change, negative = cytotoxic: at the top concentration", "source_text": "Drug repurposing or repositioning has been offered as a strategy for drug development in oncology programs. This approach has special potential for childhood cancers and other rare or orphan diseases, where the expected return on new drug development has been a disincentive to pharmaceuticals. […] In this project we exploit the poly-pharmacology of drugs to discover new indications via phenotypic screening of a panel of 19 well-characterized cell lines derived from solid tumors seen in children and adolescents. The goal is to identify approved drugs with previously unrecognized anticancer properties that has the potential to reveal new mechanisms and biological processes involved in carcinogenesis or drug resistance. We employed a titration-based paradigm (quantitative high-throughput screening or qHTS), where all compounds were tested at multiple concentrations for their effect on cell viability. Concentration-response curves (CRCs) were derived directly from the primary screen, and both potency and efficacy values were used to identify compounds with robust bioactivity profiles. We screened the NIH Chemical Genomics Center (NCGC) Pharmaceutical Collection (NPC) and Mechanism Interrogation Plate (MIPE) small molecule collections of approved and investigational compounds against these cell lines; and measured metabolically active cells after 48 hours of compound treatment as a proxy for cell viability. […] Assay Submitter: Nathalia J. Martinez, National Center for Advancing Translational Sciences, National Institutes of Health, Rockville, MD, USA; email: natalia.martinez@nih.gov Shen, M et al. Quantitative high-throughput phenotypic screening of pediatric cancer cell lines identifies multiple opportunities for drug repurposing. Oncotarget 2017 Dec 19;9(4):4758-4772. PMID 29435139.\nThe cells were obtained from University of North Carolina (UNC), Pediatric Preclinical Testing Program (PPT), and Coriell Institute (CI). qHTS cell viability assay: Cells were assayed in growth media at a density of 500-1,000 cells/well. Five microliters of cells were dispensed into 1,536-well, white, solid-bottom, TC-treated plates (Greiner Bio One) using a multidrop dispenser and incubated at 37 degrees C, 5% CO2, under a humidified atmosphere for 5 hours. Twenty-three nanoliters of compounds and controls (neutral control DMSO or positive control bortezomib at final concentration of 2.3 µM) were subsequently transferred by Kalypsys pintool. For primary screens, the MIPE collection was tested at 11-point dilutions (final concentrations range from 0.78 nM to 46 µM) and the NPC collection at 8-point dilutions (final concentrations range from 0.59 nM to 46 µM). Compounds tested in follow-up screens were assayed at 11-point dilutions. Cells were incubated for 48 hours, followed by addition of 3 µL of CellTiter-Glo (Promega). After a 15 min incubation at room temperature, samples were analyzed for luminescence intensity using a ViewLux High-throughput CCD imager equipped with clear filters.", "values": [{"smiles": "C=CCc1ccccc1OCC(O)CNC(C)C", "note": "(stereo not given)", "activity change, negative = cytotoxic": "-4.01% (inactive)"}, {"smiles": "O=C(O)CCCCCCCC(=O)O", "activity change, negative = cytotoxic": "6.74% (inactive)"}, {"smiles": "Nc1ncn([C@@H]2O[C@H](CO)[C@@H](O)[C@H]2O)c(=O)n1", "Potency": "8.41 µM (active)"}, {"smiles": "NC(=O)c1cn(Cc2c(F)cccc2F)nn1", "activity change, negative = cytotoxic": "3.1% (inactive)"}, {"smiles": "COc1cc2c(cc1OC)-c1cc(=Nc3c(C)cc(C)cc3C)n(C)c(=O)n1CC2", "Potency": "23.7 µM (active)"}, {"smiles": "NC1=NCC2c3ccccc3Cc3ccccc3N12", "note": "(stereo not given)", "activity change, negative = cytotoxic": "-13.3% (inactive)"}, {"smiles": "CN1C(=O)CC[C@H]1c1cccnc1", "activity change, negative = cytotoxic": "11.8% (inactive)"}, {"smiles": "CCn1nc(C(=O)O)c(=O)c2cc3c(cc21)OCO3", "activity change, negative = cytotoxic": "13.9% (inactive)"}, {"smiles": "CN(C)C(=O)Oc1cccc([N+](C)(C)C)c1", "activity change, negative = cytotoxic": "7.45% (inactive)"}, {"smiles": "CC1=C(C)C(=O)C(CCCCC#CCCCC#CCO)=C(C)C1=O", "activity change, negative = cytotoxic": "-24.5% (inactive)"}, {"smiles": "Cc1nc2c([nH]1)c(=O)n(C)c(=O)n2Cc1ccco1", "activity change, negative = cytotoxic": "0.0055% (inactive)"}, {"smiles": "CCCNC(C)C(=O)Nc1ccccc1C", "note": "(stereo not given)", "activity change, negative = cytotoxic": "14.6% (inactive)"}, {"smiles": "c1cnc(N2CCN(Cc3ccc4c(c3)OCO4)CC2)nc1", "activity change, negative = cytotoxic": "4.72% (inactive)"}, {"smiles": "COc1ccc(CN(CCN(C)C)c2ccccn2)cc1", "activity change, negative = cytotoxic": "-1.64% (inactive)"}, {"smiles": "OCCN1CCN(CC/C=C2/c3ccccc3Sc3ccc(C(F)(F)F)cc32)CC1", "Potency": "26.6 µM (active)"}, {"smiles": "C[C@@H](O)[C@H]1C(=O)N2C(C(=O)O)=C(SCCN=CN)C[C@H]12", "activity change, negative = cytotoxic": "-9.63% (inactive)"}, {"smiles": "CCCCNc1ccc(C(=O)OCCN(C)C)cc1", "activity change, negative = cytotoxic": "17% (inactive)"}, {"smiles": "CN(C)CCN(Cc1cccs1)c1ccccn1", "activity change, negative = cytotoxic": "6.52% (inactive)"}, {"smiles": "CC(=O)[C@@]1(O)CC[C@H]2[C@@H]3CCC4=CC(=O)CC[C@]4(C)[C@H]3CC[C@@]21C", "activity change, negative = cytotoxic": "-3.06% (inactive)"}, {"smiles": "C[N+](C)(C)CCCCCCCCCC[N+](C)(C)C", "activity change, negative = cytotoxic": "18.9% (inactive)"}, {"smiles": "O=C1NCN(c2ccccc2)C12CCN(CCCC(c1ccc(F)cc1)c1ccc(F)cc1)CC2", "Potency": "26.6 µM (active)"}, {"smiles": "O=C(O)CN(CCN(CC(=O)O)CC(=O)O)CCN(CC(=O)O)CC(=O)O", "activity change, negative = cytotoxic": "11.7% [at 16.1 µM] (inactive)"}, {"smiles": "CCCN1C[C@H](CSC)C[C@@H]2c3cccc4[nH]cc(c34)C[C@H]21", "activity change, negative = cytotoxic": "0.267% (inactive)"}, {"smiles": "C[N+](C)(C)CCOC(N)=O", "activity change, negative = cytotoxic": "12.6% (inactive)"}, {"smiles": "CC(=O)Nc1nnc(S(N)(=O)=O)s1", "activity change, negative = cytotoxic": "5.29% (inactive)"}, {"smiles": "C[C@]12C=CC(=O)C=C1CC[C@H]1[C@@H]3C[C@@H](O)[C@](O)(C(=O)CO)[C@@]3(C)C[C@H](O)[C@@]12F", "activity change, negative = cytotoxic": "11.6% (inactive)"}, {"smiles": "Cc1cccc(C)c1NC(=O)C(C)N", "note": "(stereo not given)", "activity change, negative = cytotoxic": "6.6% (inactive)"}, {"smiles": "C[n+]1cc2c3c(ccc2c2ccc4cc5c(cc4c21)OCO5)OCO3", "Potency": "1.84 µM (active)"}, {"smiles": "CCN(CC)CC(=O)Nc1c(C)cccc1C", "activity change, negative = cytotoxic": "1.27% (inactive)"}, {"smiles": "CC(=O)[C@]1(O)Cc2c(O)c3c(c(O)c2[C@@H](O[C@H]2C[C@H](N)[C@H](O)[C@H](C)O2)C1)C(=O)c1ccccc1C3=O", "Potency": "1.06 µM (active)"}, {"smiles": "c1ccc2c(c1)CCCC2C1=NCCN1", "note": "(stereo not given)", "activity change, negative = cytotoxic": "8.85% (inactive)"}, {"smiles": "CN(C)[C@@H]1C(=O)C(C(N)=O)=C(O)[C@@]2(O)C(=O)C3=C(O)c4c(O)ccc(Cl)c4[C@@H](O)[C@H]3C[C@@H]12", "activity change, negative = cytotoxic": "3.58% (inactive)"}, {"smiles": "O=c1[nH]c(=O)n([C@H]2C[C@H](O)[C@@H](CO)O2)cc1Br", "activity change, negative = cytotoxic": "-5.47% (inactive)"}, {"smiles": "CC1=NS(=O)(=O)c2cc(Cl)ccc2N1", "activity change, negative = cytotoxic": "7.37% (inactive)"}, {"smiles": "NC(Cc1ccc(Cl)cc1)C(=O)O", "note": "(stereo not given)", "activity change, negative = cytotoxic": "7.62% [at 0.597 µM] (inactive)"}, {"smiles": "C#CCN(C)CCCOc1ccc(Cl)cc1Cl", "activity change, negative = cytotoxic": "2.83% (inactive)"}, {"smiles": "CC[N+](C)(C)c1cccc(O)c1", "activity change, negative = cytotoxic": "12.1% (inactive)"}, {"smiles": "CC(C)(Oc1ccc(CCNC(=O)c2ccc(Cl)cc2)cc1)C(=O)O", "activity change, negative = cytotoxic": "9% (inactive)"}, {"smiles": "Cc1cc(C)c(/C=C2\\C(=O)Nc3ccccc32)[nH]1", "activity change, negative = cytotoxic": "-19.7% (inactive)"}, {"smiles": "CC(C)(C)NCC(O)c1cc(O)cc(O)c1", "note": "(stereo not given)", "activity change, negative = cytotoxic": "6.85% (inactive)"}]}]}
